Reference: PubChem BioAssay (NCATS)
Inconclusive results are not listed. Entries that show only a call come without a potency. Unmarked numbers belong to inactive results. The source made the active and inactive calls. Calls come from the whole dose curve; as a rule, active = well fitted curve in the direction sought with a large enough effect; inconclusive = small, poorly fitted or top-dose-only effect, or another doubt; inactive = no such curve, though single readings can be large; an effect the other way counts as inactive or inconclusive.

Key:
[1] = biological target: Cellular tumor antigen p53 (Homo sapiens) (UniProt P04637); assay: Primary qHTS for small molecule compounds that upregulate eGFP-tagged delta133p53alpha (in N-terminal) cells. (AID 2060322); settings: NCI-H358 eGFP-delta133p53alpha fluorescence, 24 h; activation: stronger effect = higher value; note: nearly all actives have a fitted effect of over 75% in size; note: potency is the fitted concentration of half-maximal effect;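 for activation: cells pre-induced with doxycycline then dosed without doxycycline; series mostly up to about 56 µM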
Sequence of Cellular tumor antigen p53 (Homo sapiens) (P04637 whole entry, looked up): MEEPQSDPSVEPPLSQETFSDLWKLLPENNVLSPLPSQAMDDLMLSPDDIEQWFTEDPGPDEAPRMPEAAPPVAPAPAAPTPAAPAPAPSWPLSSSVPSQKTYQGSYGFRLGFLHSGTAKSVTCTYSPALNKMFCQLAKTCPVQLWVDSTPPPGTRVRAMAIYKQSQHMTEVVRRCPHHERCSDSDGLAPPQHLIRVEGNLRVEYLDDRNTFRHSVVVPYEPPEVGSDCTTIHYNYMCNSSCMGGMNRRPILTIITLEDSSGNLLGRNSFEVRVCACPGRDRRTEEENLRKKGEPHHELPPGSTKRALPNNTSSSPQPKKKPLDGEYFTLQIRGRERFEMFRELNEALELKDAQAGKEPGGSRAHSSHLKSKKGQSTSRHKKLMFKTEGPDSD
Procedure, shortened: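 NCI-H358 cells pre-induced 24 h with 10 ng/ml doxycycline for eGFP-delta133p53alpha, plated dox-free and exposed 24 h at 37C to titrated compounds. Fixed, Hoechst-stained; gated GFP peak intensity by laser scanning cytometry, normalized to DMSO (0%) and 57.5 uM 5-azacytidine (100%).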

[2] = biological target: Aldehyde dehydrogenase, mitochondrial (Homo sapiens) (UniProt P05091); assay: qHTS for Inhibitors of the Aldehyde Dehydrogenase Family (ALDH2) Primary screen (AID 2061308); note: nearly all actives have a fitted effect of over 55% in size
[3] = biological target: Retinaldehyde dehydrogenase 3 (Homo sapiens) (UniProt P47895); assay: qHTS for Inhibitors of the Aldehyde Dehydrogenase Family (ALDH1A3) Primary screen (AID 2061315)

COc1ccc([C@H]2Cc3cccc(O)c3C(=O)O2)cc1OC
activation [1]: 6.87% | Potency [2]: inactive | Potency [3]: inactive

C=C1C(=O)OC2/C=C(\CO)CC/C=C(\C=O)C(OC)C(OC(=O)C(C)CC)C12 (stereo not drawn)
activation [1]: -6.11% | Potency [2]: inactive | Potency [3]: inactive

C=C(C)[C@@H]1CC[C@]2(C)CC[C@]3(C)C(CCC4[C@@]5(C)CC[C@H](O)C(C)(C)C5CC[C@]43C)C12 (stereo partly drawn)
activation [1]: -19.6% | Potency [2]: inactive | Potency [3]: inactive

CC(=O)C1=CCC2C3CC=C4CC(O)CC(O)C4(C)C3C(O)CC12C (stereo not drawn)
activation [1]: 6.11% | Potency [2]: inactive | Potency [3]: inactive

CCC(C)/C=C(C)/C=C/C1=CC2=C(Cl)C(=O)C(C)(OC(C)=O)C(=O)C2=CN1C1CCCCN(C(CCC(N)=O)C(=O)O)C1=O (stereo not drawn)
activation [1]: 2.68% | Potency [2]: inactive | Potency [3]: inactive

C/C=C/C1=CC2=CC(=O)C(C)(O)C(OC(=O)c3c(C)cc(O)cc3O)C2CO1 (stereo not drawn)
activation [1]: -12.2% | Potency [2]: inactive | Potency [3]: inactive

CC1=C2C3OC(=O)C(C)C3(O)CCC2(C)CCC1 (stereo not drawn)
activation [1]: 2.68% | Potency [2]: inactive | Potency [3]: inactive

O=c1ccn(C2OC(CO)C(O)C2O)c(=O)[nH]1 (stereo not drawn)
activation [1]: 17.6% | Potency [2]: inactive | Potency [3]: inactive

CC1=CCC2C(C)(CO)CCCC2(C)C1CC12OC1C(O)C(CO)=CC2O (stereo not drawn)
activation [1]: 12.2% | Potency [2]: inactive | Potency [3]: inactive

CCN1CCN(Cc2ccc(NC(=O)c3ccc(C)c(Oc4ccnc5[nH]ccc45)c3)cc2C(F)(F)F)CC1
Potency [1]: 14.8 µM (active) | Potency [2]: inactive | Potency [3]: inactive

CC(=O)OCC1=C[C@H](O)[C@@H]2C(C(=O)O)=CO[C@@H](O[C@@H]3O[C@H](CO)[C@@H](O)[C@H](O)[C@H]3O)[C@H]12
activation [1]: 0.763% | Potency [2]: inactive | Potency [3]: inactive

COc1cc(/C=C/C(=O)O[C@@H]2C[C@](O)(C(=O)O)C[C@@H](O)[C@H]2O)ccc1O
activation [1]: 3.57% | Potency [2]: inactive | Potency [3]: inactive

Cc1occc(=O)c1O[C@@H]1O[C@H](COC(=O)CC(C)(O)CC(=O)O)[C@@H](O)[C@H](O)[C@H]1O (stereo partly drawn)
activation [1]: -11.6% | Potency [2]: inactive | Potency [3]: inactive

Nc1ncnc2c1nc(Cl)n2C1OC2COP(=O)(O)OC2C1O (stereo not drawn)
activation [1]: -12.3% | Potency [2]: inactive | Potency [3]: inactive

O=C(O)CCc1c(C(=O)O)[nH]c2cc(Cl)cc(Cl)c12
activation [1]: 3% | Potency [2]: inactive | Potency [3]: inactive

CCOc1cc(CNC2CCCC2)cc(Cl)c1OCc1ccc(Cl)cc1
Potency [1]: 21.3 µM (active) | Potency [2]: inactive | Potency [3]: inactive

C=C(CCC1C(C)(O)CCC2C(C)(C)C(O)CCC12C)C(O)CO (stereo not drawn)
activation [1]: -7.14% | Potency [2]: inactive | Potency [3]: inactive

Cc1cc(O)c(C(C)C)cc1O[C@@H]1O[C@H](CO)[C@@H](O)[C@H](O)[C@H]1O
activation [1]: -17.6% | Potency [2]: inactive | Potency [3]: inactive

CC1(C)[C@@H]2CC=C(CO[C@@H]3O[C@H](CO[C@@H]4OC[C@H](O)[C@H](O)[C@H]4O)[C@@H](O)[C@H](O)[C@H]3O)[C@H]1C2
activation [1]: -4.46% | Potency [2]: inactive | Potency [3]: inactive

CC1OC2OC(=O)C3(C)CC4=C(CO)C5=C(CC(=O)C4(C)C(C1=O)C23)C(C)(C)OC(=O)C5 (stereo not drawn)
activation [1]: -7.63% | Potency [2]: inactive | Potency [3]: inactive

C=C1CC2C3(C)C(O)CC(=O)C(C)(C)C3C(OC(C)=O)C(OC(C)=O)C2(C)C2C(=O)OC(C)(C(=O)OC)C(=O)C12C (stereo not drawn)
activation [1]: -16.8% | Potency [2]: inactive | Potency [3]: inactive

C=C1C(=O)O[C@H]2C3=C(C)CCC[C@]3(C)C(=O)C[C@@H]12
Potency [1]: 15.1 µM (active) | Potency [2]: inactive | Potency [3]: inactive

COc1ccc(C2C(C(=O)O)C(C(=O)O)C2c2ccc(OC)cc2O[C@@H]2O[C@H](CO)[C@@H](O)[C@H](O)[C@H]2O)c(O[C@@H]2O[C@H](CO)[C@@H](O)[C@H](O)[C@H]2O)c1 (stereo partly drawn)
activation [1]: 7.63% | Potency [2]: inactive | Potency [3]: inactive

Cc1ccccc1-n1c([C@H](C)Nc2nc(N)nc3nc[nH]c23)nc2cccc(C)c2c1=O
activation [1]: -15.2% | Potency [2]: inactive | Potency [3]: inactive

CC1(C)CCC2(C(=O)OC3OCC(O)C(O)C3O)CCC3(C)C(=CCC4C5(C)CC(O)C(OC6OC(COC7OCC(O)C(O)C7O)C(O)C(O)C6O)C(C)(C)C5CCC43C)C2C1 (stereo not drawn)
activation [1]: 4.46% | Potency [2]: inactive | Potency [3]: inactive

C[C@@H]1O[C@@H](OC(=O)Cc2ccccc2)[C@H](O)[C@H](O)[C@H]1O
activation [1]: 17% | Potency [2]: inactive | Potency [3]: inactive
